Assay results reported in PubChem BioAssay (NCATS).
Results filed as inconclusive are left out. Active and inactive are the calls of the source. Unless noted, calls come from the whole dose curve; as a rule, active = well fitted curve in the direction sought with a large enough effect; inconclusive = small, poorly fitted or top-dose-only effect, or another doubt; inactive = no such curve, though single readings can be large; an effect the other way counts as inactive or inconclusive.

What was measured:
[1] = P-glycoprotein substrates identified in KB-8-5-11 adenocarcinoma cell line, qHTS therapeutic library screen (AID 1346987); note: nearly all actives have a fitted effect of over 65% in size; note: potency is the fitted concentration of half-maximal effect
How it was run: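 Human cervical adenocarcinoma KB-8-5-11 cells, selected in colchicine to over-express P-gp and assayed without it, were exposed for 72 h to titrated compounds. An ATP-based luminescent viability signal gave AC50.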

[2] = Primary qHTS for inhibitors of nuclear receptor binding SET domain protein 2 (NSD2) in an isogenic RCH-ACV NSD2 p.E1099K mutant (9B) (AID 1645876); note: potency is the fitted concentration of half-maximal effect; nearly all actives have a fitted effect of over 70% in size
[3] = Primary qHTS for inhibitors of nuclear receptor binding SET domain protein 2 (NSD2) in an RCH-ACV wild type WT cells (2C) (AID 1645877); note: potency is the fitted concentration of half-maximal effect; nearly all actives have a fitted effect of over 70% in size
[4] = molecular target: Glutathione peroxidase 1 (Homo sapiens) (UniProt P07203); assay: Primary qHTS Assay for Inhibitors of Recombinant Selenoprotein Glutathione Peroxidase 1 (GPX1) (AID 1845191); note: nearly all actives have a fitted effect of over 65% in size
Glutathione peroxidase 1 (Homo sapiens), sequence (P07203 whole entry, looked up): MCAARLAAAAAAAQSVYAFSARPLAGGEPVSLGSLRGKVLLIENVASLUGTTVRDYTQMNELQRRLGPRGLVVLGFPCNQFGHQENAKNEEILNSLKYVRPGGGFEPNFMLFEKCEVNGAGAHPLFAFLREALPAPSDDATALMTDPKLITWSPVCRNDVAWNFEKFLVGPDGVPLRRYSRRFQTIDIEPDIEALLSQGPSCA
How it was run: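 GPX1 10 nM, GR 100 nM, GSH 1 mM, NADPH 0.5 mM, CHP 0.5 mM (final). 30-min cpd preincubation, RT. Ex340/Em450 read t=0, t=15 min.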

[5] = qHTS drug screen for cell cycle checkpoint inhibitors in PARPi-resistant BRCA-mutant ovarian cancer cell lines. (AID 1963452; calls by dose curve); conditions: PEO1/OlaR viability, CellTiter-Glo luminescence, 96 h, stronger effect = lower value
How it was run: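 PEO1, PEO4 and PEO1/OlaR ovarian cancer cells, 600 per well, exposed 96 h at 37C to a dilution series. Viability read by CellTiter-Glo luminescence, normalized to DMSO and empty wells; activity summarized as Z-AUC.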

SMILES | Potency [1] | Potency [2] | Potency [3] | Potency [4] | Z-AUC [5] | Z-AUC ([5]; measured here: PEO1 parental Z-AUC) | Z-AUC ([5]; measured here: PEO4 Z-AUC)
Cc1ccc(NC(=O)Nc2nnc(Sc3ncnc4cc(OCCCN5CCOCC5)ccc34)s2)cc1 | inactive | 3.66 µM (active) | 5.17 µM (active) | inactive | -0.628 (inactive) | 0.369 | 0.158
CC/C(=C(/CC)c1ccc(O)c(CN(CC)CC)c1)c1ccc(O)c(CN(CC)CC)c1 | 14.6 µM (active) | 9.2 µM (active) | 16.4 µM (active) | inactive |  |  | 
